Assay outcomes deposited in PubChem BioAssay by National Center for Advancing Translational Sciences (NCATS).
Sampled rows, rich in hits. Any-hit rate of the full collection: about 6.2%.
Gal4-VP16 FLuc: Gal4-VP16 reporter inhibition counter-screen. actives 3.5% (n = 310,000). Potency, µM (highest dose often 53.6 µM), for the others: at the top dose activity, negative = inhibition, usual class: inhibitors. Drosophila S2 Gal4-VP16 UAS-luciferase, luminescence, 20 h;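 also: Gal4-VP16 expression switched on by copper sulfate through the metallothionein promoter; nearly all actives have a fitted effect of over 50% in size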
KinaseGlo FLuc: blocks Kinase-Glo luciferase, a counter-screen artifact; Q27757; actives 0.28% (n = 200,000); AID 1379; Potency, µM (highest dose often 38.3 µM), for inactives: at the highest dose activity change, negative = inhibition, actives largely listed as inhibitors; Kinase-Glo luciferase, ATP luminescence, 8 min; also: nearly all actives have a fitted effect of over 60% in size
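Inhibition of Kinase-Glo luciferase light generation was assessed at 10 uM ATP in pH 7.2 imidazole buffer, with luminescence measured after eight minutes at ambient temperature.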
RORg inh: inhibitors of mouse ROR gamma transcriptional activity. P51450. actives 5.4% (n = 310,000). Drosophila S2 Gal4-RORgamma UAS-luciferase reporter, 20 h. Potency, µM (series often up to 53.6 µM), inactives show at the highest dose activity change, negative = inhibition, most hits filed as inhibitors. AID 2551; also: nearly all actives have a fitted effect of over 60% in size
Target sequence (P51450 whole entry, looked up, the tested form may be a part): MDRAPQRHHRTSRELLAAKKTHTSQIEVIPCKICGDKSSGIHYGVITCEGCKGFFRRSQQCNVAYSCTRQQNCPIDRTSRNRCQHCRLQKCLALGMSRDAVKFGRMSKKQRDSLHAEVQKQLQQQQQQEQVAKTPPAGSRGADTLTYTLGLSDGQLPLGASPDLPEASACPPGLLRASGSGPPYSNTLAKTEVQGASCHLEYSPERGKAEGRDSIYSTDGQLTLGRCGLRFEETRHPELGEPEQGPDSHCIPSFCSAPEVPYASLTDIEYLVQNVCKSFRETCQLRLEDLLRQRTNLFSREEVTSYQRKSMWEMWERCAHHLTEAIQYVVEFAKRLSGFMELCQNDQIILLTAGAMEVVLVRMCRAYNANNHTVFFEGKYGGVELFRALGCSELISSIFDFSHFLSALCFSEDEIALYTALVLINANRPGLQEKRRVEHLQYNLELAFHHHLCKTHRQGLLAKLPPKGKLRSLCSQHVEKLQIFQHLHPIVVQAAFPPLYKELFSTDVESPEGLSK
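Luciferase reporter read in Schneider cells carrying Gal4-RORγ (mouse) and UAS-Photinus luciferase; cells given compound 1 h before 700 uM copper sulfate induction, then incubated 20 h at ambient temperature.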
Numbers without * were called inactive; [ ] = another dose, or the depositor's remark. Calls follow the shape of the dose curve; as a rule, active = well fitted curve in the direction sought with a large enough effect; inconclusive = small, poorly fitted or top-dose-only effect, or another doubt; inactive = no such curve, though single readings can be large; an effect the other way counts as inactive or inconclusive. % is scaled to controls: 0 for no effect and ±100 for the full control effect; potency is read from the fitted curve at half-maximal effect.

COc1ccc(OC)c2nc(-c3cccnc3)ccc12 was read as Gal4-VP16 FLuc 21% and RORg inh 21%.
Screening CCOC(=O)c1c(C)nc2c(c1-c1cc(OC)ccc1OC)C(=O)c1ccccc1-2 returned Gal4-VP16 FLuc 3%[0.365 µM], KinaseGlo FLuc 1% and RORg inh 9%.
S=C1NC[C@H](Cc2ccccc2)N1CCc1cccc2ccccc12 was read as Gal4-VP16 FLuc 5.6µM* and RORg inh 1µM*.
For N#CC(c1ccccc1)c1cccc(Cl)n1 (stereo unspecified) the results were Gal4-VP16 FLuc 1%, KinaseGlo FLuc 1% and RORg inh 18%.
Screening N#Cc1ccc(C(=O)Nc2nnc(-c3ccco3)o2)cc1 returned Gal4-VP16 FLuc 3.2µM*, KinaseGlo FLuc 6% and RORg inh 1µM*.
COc1cc(/C=N/NC(=O)CSc2cc(C)c(Br)cc2C)ccc1O was read as Gal4-VP16 FLuc -11%, KinaseGlo FLuc 20% and RORg inh 21%.
COc1cc2c3c(c1)c(N=NC(N)=S)c(O)n3C(C)(C)C=C2C was read as Gal4-VP16 FLuc 4.5µM* and RORg inh 2µM*.
Cc1ccc(S(=O)(=O)N2CCCC(C(=O)Nc3ccc(NC(=O)c4ccccn4)cc3)C2)cc1 (stereo unspecified) was read as Gal4-VP16 FLuc -25%, KinaseGlo FLuc 1% and RORg inh 33%.
`C=CC[C@@H]1C=C[C@H](O/N=C(\C)CCN2CCc3nc(CC)c(CC)cc3C2)[C@H](CO)O1` gave Gal4-VP16 FLuc -14%[10 µM] and RORg inh -3%[10 µM].
O=C(O)CCC/C=C\C[C@@H]1[C@@H](CC[C@@H](O)CCc2ccccc2)[C@H](O)C[C@@H]1O was read as Gal4-VP16 FLuc 3% and RORg inh -3%.
O=C(Cc1ccccc1)N1CCC(c2nc3ccccc3[nH]2)CC1 was read as Gal4-VP16 FLuc -7%, KinaseGlo FLuc -2% and RORg inh 19%.
`CCCCn1c(N)c(N(CC)C(=O)CSc2nnnn2-c2cc(C)ccc2C)c(=O)[nH]c1=O` gave Gal4-VP16 FLuc -3%, KinaseGlo FLuc 0% and RORg inh 13%.
COCc1ccc(CN2CCC(C(=O)Nc3cccc(-c4cccc(Cl)c4)c3)CC2)o1 was read as Gal4-VP16 FLuc 8.9µM* and RORg inh 18µM*.
Screening Clc1cccc(/C=N/Nc2nnc(Cl)c3ccccc23)c1 returned Gal4-VP16 FLuc inconclusive, KinaseGlo FLuc -6% and RORg inh 3.2µM*.
`S=c1[nH]nc(Cc2cccc3ccccc23)n1-c1ccccc1` gave Gal4-VP16 FLuc 7.1µM*, KinaseGlo FLuc 4% and RORg inh 3.2µM*.
Screening COc1cccc(-n2nnnc2SCC(=O)Nc2ccccc2OC)c1 returned Gal4-VP16 FLuc 2% and RORg inh 4%.
`OC(COc1ccc(Cl)cc1)CN1CCN(c2cccc(Cl)c2)CC1` (stereo unspecified) gave Gal4-VP16 FLuc -24% and RORg inh -15%.
For Cc1cccc(Cn2c(-c3ccc[nH]c3=O)nc3ccccc32)c1 the results were Gal4-VP16 FLuc inconclusive and RORg inh 26%.
c1ccc2c(C3=NNC(=NC4CCCCC4)SC3)c[nH]c2c1 was read as Gal4-VP16 FLuc -7%, KinaseGlo FLuc 2% and RORg inh 9%[10 µM].
`C/C(=N\NC(=O)C1CC1)c1ccc(C)c(C)c1` gave Gal4-VP16 FLuc 8% and RORg inh 12%.
For CCCCC(CC)COC(=O)C(C#N)=C(c1ccccc1)c1ccccc1 (stereo unspecified) the results were Gal4-VP16 FLuc -15%, KinaseGlo FLuc 4%[39.9 µM] and RORg inh inconclusive.
Screening Cc1ccc(N(C)C2=NC(=O)CS2)cc1Cl returned Gal4-VP16 FLuc -9% and RORg inh 0%.
`c1cncc(-c2nc(N3CCCCCC3)c3ccccc3n2)c1` gave Gal4-VP16 FLuc inconclusive, KinaseGlo FLuc -4% and RORg inh 11µM*.
COc1ccc(NC(=O)n2ncc3c(C)cccc32)cc1OC was read as Gal4-VP16 FLuc inconclusive and RORg inh 1.1µM*.
COC(=O)c1cccn(CC(=O)c2ccc(Cl)cc2Cl)c1=O was read as Gal4-VP16 FLuc -6%, KinaseGlo FLuc 0% and RORg inh -16%.
CC(=O)OCCNc1cc(SCc2ccco2)c2nonc2c1[N+](=O)[O-] was read as Gal4-VP16 FLuc inconclusive, KinaseGlo FLuc 2% and RORg inh 11µM*.
`Cc1cc(N)n2ncc(-c3ccc(Cl)cc3)c2n1` gave Gal4-VP16 FLuc 20%, KinaseGlo FLuc 3% and RORg inh 28%.
For CCOC(=O)CNC(=O)CSc1nc(-c2ccc(C)cc2)ns1 the results were Gal4-VP16 FLuc -3%, KinaseGlo FLuc -3% and RORg inh -18%.
Screening COCCNC(=S)NNC(=O)c1cc(-c2cccnc2)nc2ccccc12 returned Gal4-VP16 FLuc inconclusive and RORg inh 13µM*.
Cc1nnc(C)c2c(C)n(-c3cccc4cccnc34)c(C)c12 was read as Gal4-VP16 FLuc -7%, KinaseGlo FLuc -1% and RORg inh -15%.
Screening Cc1nn(C)c(N)c1C(O)(c1nccn1C)C(F)(F)F (stereo unspecified) returned Gal4-VP16 FLuc -8%, KinaseGlo FLuc -5% and RORg inh -26%.
O=C(Cn1ncn2c(cc3ccccc32)c1=O)NCc1ccco1 was read as Gal4-VP16 FLuc -9%, KinaseGlo FLuc -5% and RORg inh 5.6µM*.
`CCOc1cccc(-c2c(C(=O)N/N=C/c3sccc3C)nnn2-c2nonc2N)c1` gave Gal4-VP16 FLuc 4.5µM* and RORg inh 5.6µM*.
For Cc1cc(NC(=O)c2ccc3c(c2)OCO3)no1 the results were Gal4-VP16 FLuc inconclusive, KinaseGlo FLuc -13% and RORg inh inconclusive.
COc1ccccc1/C=C(/CC(=O)NCc1ccc2c(c1)OCO2)c1nc2ccccc2s1 was read as Gal4-VP16 FLuc 11%, KinaseGlo FLuc -4% and RORg inh inconclusive.
COc1ccc(NC(=S)N2CCN(Cc3ccccc3)CC2)c(OC)c1 was read as Gal4-VP16 FLuc -1%, KinaseGlo FLuc -1% and RORg inh -3%.
Screening COc1ccc(OC)c(C(C)NC(=O)Nc2ccccc2)c1 (stereo unspecified) returned Gal4-VP16 FLuc -1%, KinaseGlo FLuc -4% and RORg inh 1%.
Screening CCN1CCN(C(c2ccc(C(F)(F)F)cc2)c2ccc3cccnc3c2O)CC1 (stereo unspecified) returned Gal4-VP16 FLuc 1.3µM* and RORg inh 1.1µM*.
`CN(C)CCCN1C(=O)c2cccc3cccc(c23)C1=O` gave Gal4-VP16 FLuc -8% and RORg inh -44%.
c1ccc2c(c1)NCCS2 was read as Gal4-VP16 FLuc -4%, KinaseGlo FLuc -1% and RORg inh 14%.
